The panel holds about 83,000 compounds, 20% with a hit somewhere; the sample as a whole holds those more often.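 In brief: 96-well plates, 48 h treatment, single concentration, percent growth endpoint.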 A number with no mark means an inactive call. The source made the active and inactive calls. Rule for the calls: active = growth percent below 10; inactive = the rest.

Some test systems named below: NCI-H23 lung; NCI-H226 lung; NCI-H322M lung; HOP-62 NSCLC; NCI-H460 lung; HOP-92 NSCLC; NCI-H522 lung; A549/ATCC NSCLC; 786-0 renal; COLO 205 colon.
Common to all, as to test: NCI-60 one-dose screen, 48 h (100 = growth as untreated, 0 = no growth, -100 = all killed)
Common to all, as to conditions: 10 µM unless noted

`COc1cc(CNC(=O)C[C@H](C)CCC=C(C)C)ccc1OCc1cn(-c2ccc(Cl)cc2Cl)nn1`: the growth in the test with NCI-H23 lung was 56.6%; in the test with NCI-H226 lung it was 66.4%; in the test on NCI-H322M lung it was 95.2%; in the test with HOP-62 NSCLC, 11.3%; in the test on NCI-H460 lung, 75.1%; with HOP-92 NSCLC it was -3.27% (active). For the same molecule, the growth is 55.4% in the test on NCI-H522 lung, 59.4% in the test on A549/ATCC NSCLC, 38.9% with 786-0 renal and 105% in the test on COLO 205 colon.

Consider `Cc1ccc(C(C(=O)NC2CCCCC2)N(Cc2ccccc2Cl)C(=O)c2ccc(CN3CCOCC3)o2)o1` (stereo not given), for which the growth in the test with NCI-H23 lung is 93.8%; in the test on NCI-H226 lung it was 101%; in the test on NCI-H322M lung it was 105%; with HOP-62 NSCLC, 107%; with NCI-H460 lung, 99.9%; with HOP-92 NSCLC it was 91.3%. The growth was 78.7% in the test on NCI-H522 lung, 98.5% in the test on A549/ATCC NSCLC, 82.8% with 786-0 renal and 121% with COLO 205 colon.

`O=[N+]([O-])c1cccc(-c2nnc3c(/C=C/c4ccc(F)cc4)nc4ccccc4n23)c1`: the growth was 91.7% with NCI-H23 lung; 98.6% in the test on NCI-H226 lung; 101% with NCI-H322M lung; 97.9% with HOP-62 NSCLC; 90.3% in the test on NCI-H460 lung; 80% in the test with HOP-92 NSCLC. Further, the growth in the test on NCI-H522 lung is 81%; in the test on A549/ATCC NSCLC it was 95%; with 786-0 renal, 93.5%; with COLO 205 colon it was 126%.

As to `COc1ccc2[nH]c(O)c(N=NC(=O)c3ccc4nc(-c5ccc(Cl)cc5)[nH]c4c3)c2c1`, the growth with NCI-H23 lung was 65.6%; in the test with NCI-H226 lung, 77.5%; in the test with NCI-H322M lung, 85.9%; in the test on HOP-62 NSCLC, 48.9%; with NCI-H460 lung it was 101%; in the test on HOP-92 NSCLC, 73.3%. The growth in the test on NCI-H522 lung is 35.3%; in the test with A549/ATCC NSCLC, 113%; in the test with 786-0 renal, 90.6%; in the test on COLO 205 colon, 18%.

For `C=CC(=O)N1CCN(c2ccc3nc4c(nc3c2C(F)(F)F)C(=O)c2ncccc2C4=O)CC1`, the growth is -61.5% (active) with NCI-H23 lung; 63.8% with NCI-H226 lung; 10.2% with NCI-H322M lung; 39.9% with HOP-62 NSCLC; -34.3% (active) in the test with NCI-H460 lung; -3.31% (active) in the test with HOP-92 NSCLC. The growth was -8.31% (active) with NCI-H522 lung, 2.38% (active) in the test on A549/ATCC NSCLC, 22% with 786-0 renal and -22.8% (active) in the test on COLO 205 colon.

Turning to `CN1CCc2c(sc3ncnc(N/N=C/c4cccc(Cl)c4Cl)c23)C1`, the growth with NCI-H23 lung was -6.68% (active); with NCI-H226 lung, 134%; with NCI-H322M lung it was 77.3%; with HOP-62 NSCLC, -38.2% (active); in the test with NCI-H460 lung it was -71.1% (active); in the test on HOP-92 NSCLC, 58.4%. The growth in the test with NCI-H522 lung is 68.8%; in the test with A549/ATCC NSCLC, -70.1% (active); in the test on 786-0 renal, -16.1% (active); in the test with COLO 205 colon, -80.3% (active).

As to `COc1ccc(S(=O)(=O)Nc2ccc(-c3ccc4c(c3)NC(=O)/C4=C\c3ccc[nH]3)cc2)cc1OC`, the growth in the test with NCI-H23 lung is -25.1% (active); in the test with NCI-H226 lung, -37.8% (active); in the test with NCI-H322M lung, 31.6%; with HOP-62 NSCLC, 0.497% (active); in the test on NCI-H460 lung it was -52.5% (active); in the test on HOP-92 NSCLC, 5.85% (active). Also, the growth in the test with NCI-H522 lung was 2.96% (active); with A549/ATCC NSCLC it was -25.8% (active); in the test with 786-0 renal, -9.09% (active); with COLO 205 colon, 39.8%.

As for `O=C(CSc1nc2sc3c(c2c(=O)n1-c1ccc(Cl)cc1)CCCC3)NNC(=O)c1ccc(F)cc1`, the growth in the test with NCI-H23 lung was 73.7%; with NCI-H226 lung it was 62.7%; with NCI-H322M lung it was 73.8%; in the test on HOP-62 NSCLC, 23.7%; in the test on NCI-H460 lung, 88.6%; with HOP-92 NSCLC it was 69.2%. For the same molecule, the growth in the test with NCI-H522 lung was 77.3%; with A549/ATCC NSCLC, 94.2%; in the test with 786-0 renal, 96.8%; in the test with COLO 205 colon it was 125%.

As for `O=c1ccc(Cn2c(C(F)(F)F)cc3c(Cl)ncnc32)c[nH]1`, the growth is 17.7% in the test on NCI-H23 lung; 116% in the test on NCI-H226 lung; 67.2% in the test on NCI-H322M lung; 94.7% with HOP-62 NSCLC; 32.5% with NCI-H460 lung; 78.6% with HOP-92 NSCLC. Moreover, the growth in the test on NCI-H522 lung is -77.1% (active); with A549/ATCC NSCLC it was 105%; in the test on 786-0 renal, 102%; in the test on COLO 205 colon, 62.6%.

As for `Nc1nn2c(-c3cc4ccccc4oc3=O)ccnc2c1N=Nc1ccccc1`, the growth is 12.5% in the test on NCI-H23 lung; 35.1% with NCI-H226 lung; 65.4% with NCI-H322M lung; 22.3% in the test with HOP-62 NSCLC; 44.4% in the test on NCI-H460 lung; 30.2% in the test with HOP-92 NSCLC. In addition, the growth with NCI-H522 lung is 25.3%; in the test on A549/ATCC NSCLC, 100%; in the test with 786-0 renal, 41.4%; with COLO 205 colon it was 114%.

As to `O=c1[nH]c2ccccc2cc1CSc1ccccc1Nc1nccc(-c2ccc3c(c2)OCO3)n1`, the growth in the test with NCI-H23 lung was 85.5%; in the test with NCI-H226 lung, 49.7%; in the test on NCI-H322M lung, 87.7%; with HOP-62 NSCLC, 40.6%; in the test with NCI-H460 lung, 76.7%; in the test with HOP-92 NSCLC, 71.7%. The growth is 34.8% in the test on NCI-H522 lung, 82.4% in the test with A549/ATCC NSCLC, 64.7% in the test on 786-0 renal and 84.9% in the test on COLO 205 colon.

Source of the values: PubChem BioAssay (NCI).
